Structures are written as SMILES. About 83,000 compounds went through this panel and 20% of them were active in at least one assay; those are over-represented in the sample as a whole.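 Negative percent growth values reflect cell death: -40 means 40% of the cells present at the start died, and -100 means all died.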 A number with no mark means an inactive call. Calls of active or inactive are those of the source.

For the assay, the system named is UO-31 renal. The experiment in a line: NCI-60 one-dose screen, 48 h (100 = growth as untreated, 0 = no growth, -100 = all killed). To be noted: 10 µM unless noted. Here is the method:
Growth inhibition of the UO-31 human tumor cell line is measured as a screen for anti-cancer activity. Cells are grown in 96 well plates and exposed to the test compound for 48 hours. Compounds are tested at a single concentration, which is 10^-5 M for most compounds. The reported endpoint is percent growth (GI% or GIPRCNT), where numbers from 0 - 100% represent growth inhibition, and numbers from -100% - 0 represent cell death. For example, a value of 40 represents 60% growth inhibition. A value of 0 means no net growth occurred over the course of the experiment. A value of -40 indicates 40% of cells at the beginning of the experiment died by the end of the experiment. A value of -100 means all cells are dead at the end of the experiment.
NCI-60 Human Tumor Cell Lines Screen was performed using the standard one-dose NCI protocol, which is described in more detail at https://dtp.cancer.gov/discovery_development/nci-60/default.htm.
Compounds with GIPRCNT values below 10 were considered active. Activity score was based on GIPRCNT using the following formula: […]
Score is 0 for GIPRCNT values of 100 or above, 50 for GIPRCNT values of 0, and 100 for GIPRCNT values of -100.
For `COc1cc2cn3c4ccc(O)cc4[nH]c(=O)c3c2cc1OC`, the growth is -32.2% (active). With `COc1ccc2oc(=O)cc(CN3C(=O)S/C(=C\c4ccc(Cl)cc4)C3=O)c2c1`, the growth was 83.4%.

Turning to `COC(=O)c1cc(Nc2ccc(O)c3c2C(=O)c2c([N+](=O)[O-])ccc(O)c2C3=O)cc(C(=O)OC)c1`, the growth was 67.1%. For `Cc1ccc(CC(=O)O)c(C)c1`, the growth was 91.4%. Next, `COC(=O)c1ccc2[nH]c(O)c(C(=Nc3ccc(N(C)C(=O)CN4CCN(C)CC4)cc3)c3cccc(OC)c3)c2c1`: 20.2%.

On to `CCCCCN1CCN(C(CC(=O)c2ccccc2)C(=O)c2ccccc2)CC1` (stereo not given), for which the growth is 95%. In the case of `COc1cc(-c2nn(-c3ccc(NC(=O)Nc4cc(C(F)(F)F)cc(C(F)(F)F)c4)cc3)cc2-c2ccncc2)ccc1Cl`, the growth is -7.1% (active). Under `c1ccc(-c2cn3ccnc3c(-c3ccc4ncn(C5CCCCC5)c4c3)n2)cc1` stands 44.8%; under `COc1cccc(CNC(=O)c2cccc(C3CC(=O)c4c(cc(OC)c(OC)c4OC)O3)c2)c1` (stereo not given), 51.6%; under `CC(=O)Nc1nc(C)c(C(=O)NNS(=O)(=O)c2ccccc2)s1`, 91.8%. In the case of `CCCNC(=O)Oc1ccc(/C(=C(/CC)Cc2ccccc2)c2ccc(OCCN(CC)CC)cc2)cc1`, the growth was 51.5%. Turning to `C#CCCCCCCC[C@@H]1OC(=O)[C@H]([C@@H](C)CC)NC(=O)[C@@H]([C@@H](C)CC)NC(=O)CC(=O)[C@@H]1C`, the growth is 60.9%. For the compound `O=C(O)/C(Br)=C/c1c[nH]c2ccc(Br)cc12`, the growth is 88.8%. Turning to `CCCCCSc1ccc2nc(NC(=O)OCC)sc2c1`, the growth is 38.3%.

Take `Cc1ccc(OCCn2ccc(=O)n(CCOc3ccc(Cl)cc3C(=O)c3cc(C)cc(C)c3)c2=O)cc1`: the growth was 41.8%. Next, `CC[N+](C)(C)N`: 89.8%; `CC1=C(C)C(=O)C(C(C)C2=C(C)C(=O)C(C)=C(C)C2=O)=C(C)C1=O`: 83.8%. Regarding `COC(=O)c1ccc2[nH]c(O)c(C(=Nc3ccc(N(C)C(=O)CN4CCN(C)CC4)cc3)c3ccc(CCO)cc3)c2c1`, the growth was 72.2%.

For `N#Cc1c2cccnc2c2nnc3cc(Cl)c(Cl)cc3n12`, the growth is 30.8%. Under `COc1ccc(C(O)(c2ccccc2)C(C(=O)O)c2ccccc2)cc1` (stereo not given) stands 81.6%; under `CN1NC(c2ccccc2)NN(C)C1=O`, 67.8%; under `CCOc1ccc2nc3ccc(Cl)cc3nc2c1`, 74.9%. Consider `COc1ccc(Oc2[nH]n(C3=Nc4ccccc4Sc4ccccc43)c(=O)c2C#N)cc1`, for which the growth is 87.9%.

In the case of `Cc1[nH]n(C(=S)Nc2nc3cc(Cl)c(F)cc3s2)c(=O)c1N=Nc1ccc(F)c(Cl)c1`, the growth was 93%. Next, `CN(C)CCOC(=O)C(C)(C)C`: 89.9%. In the case of `Cc1nc2ccccc2c(=O)n1-c1cccc(OCc2cn(-c3cccc(O)c3)nn2)c1`, the growth is 68.2%. Turning to `O=C(/C=C/c1cccc(O)c1)c1cccc(-n2cc(-c3ccc(Cl)cc3)[nH]c2=O)c1`, the growth is -78.3% (active). On to `CCCCCCCCC1OC1CCCCCCCC(=O)O` (stereo not given), for which the growth was 96.7%.

As to `CC(=O)NCCN`, the growth was 98.4%. As to `CCCC(C)c1cc(Cc2cc(Cl)cc(Cl)c2O)c(O)c(Cc2cc(Cl)cc(Cl)c2O)c1` (stereo not given), the growth was 6.1% (active).

On to `N#CCc1ncc(-c2ccc(C(F)(F)F)cc2)c(NC2CCCCCC2)n1`, for which the growth was 29.8% [100 µM]. Next, `Nc1nc2c(c3cnccc13)C(c1cccc(Cl)c1)Cc1cnccc1-2` (stereo not given): 26.1%; `CCOC(=O)c1c(C)oc2ncnc(Nc3ccc(NC(=O)Nc4cccc(Cl)c4)cc3)c12`: 50.4%. Next, `Cc1nc(NC(=S)Nc2ccc(F)cc2)sc1C(=O)NNC(=S)Nc1ccc(F)cc1`: 38.7%; `O=c1c2c(c3ccccc3n1-c1ccccc1)NC(=S)NC2c1ccccc1` (stereo not given): 71.7%; `Clc1ccc(N/N=C(/c2ccccc2)c2ccccn2)nc1`: 28.3%.

Regarding `CCCCN(CCC)CCCCCCCCCCN1CCCc2ccccc21`, the growth is 54.3%. `CC1(C)N=C(N)N=C(N)N1c1cccc(CCCCOc2ccccc2)c1`: the growth is 84.2%. As to `Cc1c(Cc2ccccc2)c(=O)oc2c(C)c(OCc3n[nH]c(=S)o3)ccc12`, the growth was 94.8%. Next, `BrCCCOc1ccc(Oc2ccc(OCCCBr)cc2)cc1`: 105%.

The values above are taken from PubChem BioAssay (NCI).
